About 83,000 compounds went through this panel and 20% of them were active in at least one assay; those are over-represented in the sample as a whole.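 Each cell line was grown in a 96-well plate and treated with one concentration of compound for 48 hours. Values below 10 were considered active.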 Active and inactive are the calls of the source.
Assays:
Experiment in all cases: NCI-60 one-dose screen, 48 h (100 = growth as untreated, 0 = no growth, -100 = all killed)
Conditions in all cases: 10 µM unless noted
HCT-15 colon = tested on: HCT-15 colon
SNB-75 CNS = tested on: SNB-75 CNS
SNB-19 CNS = tested on: SNB-19 CNS
U251 CNS = tested on: U251 CNS
PC-3 prostate = tested on: PC-3 prostate
SK-MEL-5 melanoma = tested on: SK-MEL-5 melanoma
UACC-62 melanoma = tested on: UACC-62 melanoma
LOX IMVI melanoma = tested on: LOX IMVI melanoma
SK-MEL-28 melanoma = tested on: SK-MEL-28 melanoma
SK-MEL-2 melanoma = tested on: SK-MEL-2 melanoma
EKVX NSCLC = tested on: EKVX NSCLC
SN12C renal = tested on: SN12C renal
UO-31 renal = tested on: UO-31 renal
TK-10 renal = tested on: TK-10 renal
ACHN renal = tested on: ACHN renal
CAKI-1 renal = tested on: CAKI-1 renal
A498 renal = tested on: A498 renal
CCRF-CEM leukemia = tested on: CCRF-CEM leukemia
MOLT-4 leukemia = tested on: MOLT-4 leukemia

SMILES | growth (HCT-15 colon) | growth (SNB-75 CNS) | growth (SNB-19 CNS) | growth (U251 CNS) | growth (PC-3 prostate) | growth (SK-MEL-5 melanoma) | growth (UACC-62 melanoma) | growth (LOX IMVI melanoma) | growth (SK-MEL-28 melanoma) | growth (SK-MEL-2 melanoma) | growth (EKVX NSCLC) | growth (SN12C renal) | growth (UO-31 renal) | growth (TK-10 renal) | growth (ACHN renal) | growth (CAKI-1 renal) | growth (A498 renal) | growth (CCRF-CEM leukemia) | growth (MOLT-4 leukemia)
Nc1nc(N)c2cc(NCc3ccc(Cl)c(Cl)c3)ccc2n1 | -80% (active) | -97.1% (active) | -85.6% (active) | -94.5% (active) | -88.7% (active) | -97.5% (active) | -84% (active) | -80.4% (active) | -94.1% (active) | -79.2% (active) | -78.8% (active) | -79.5% (active) | -75.4% (active) | -93.8% (active) | -94.8% (active) | -68.4% (active) | 34.2% (inactive) | -49.2% (active) | -55.6% (active)
CN1C(=O)C(C2=NNC(c3ccccc3C(=O)O)C2)C(=O)N(C)C1=O (configuration not stated) | 106% (inactive) | 85.4% (inactive) | 92.9% (inactive) | 98.1% (inactive) | 95.6% (inactive) | 108% (inactive) | 96.2% (inactive) | 101% (inactive) | 123% (inactive) | 98.9% (inactive) | 102% (inactive) | 97.2% (inactive) | 86.5% (inactive) | 96.9% (inactive) | 106% (inactive) | 86.6% (inactive) | 90.8% (inactive) | 96% (inactive) | 93.8% (inactive)
C=CCN1C(=O)/C(=c2\sc3n(c2=O)C2C(NN=3)N(CC)C(=O)N2CC)c2ccccc21 (configuration not stated) | 15.7% (inactive) | 23.8% (inactive) | 26.8% (inactive) | 22.8% (inactive) | 22% (inactive) | 18.5% (inactive) | 26.1% (inactive) | 28.9% (inactive) | 62.4% (inactive) | 46.5% (inactive) | 37.3% (inactive) | 35.8% (inactive) | 48.3% (inactive) | 60.6% (inactive) | 37.6% (inactive) | 43.2% (inactive) | 10.7% (inactive) | 12.8% (inactive) | 19.1% (inactive)
CC(C)CCSc1nc(Nc2ccccc2)c(C#N)c(-c2ccc(F)cc2)n1 | 71.7% (inactive) | 42.1% (inactive) | 53% (inactive) | 14% (inactive) | 59.1% (inactive) | 96.6% (inactive) | 82.4% (inactive) | 60.4% (inactive) | 87.3% (inactive) | 90.6% (inactive) | 65.1% (inactive) | 38.9% (inactive) | 30% (inactive) | 20.6% (inactive) | 13.4% (inactive) | 55.5% (inactive) | 40% (inactive) | 49.3% (inactive) | 51.5% (inactive)
CCOC(=O)c1ccc2c(c1)nc(-c1ccc(Cl)cc1)n2-c1cc(C(C)(C)C)[nH]n1 | 20.2% (inactive) | 18.2% (inactive) | 48% (inactive) | 33.6% (inactive) | 48.7% (inactive) | 0.494% (active) | 25.5% (inactive) | 27.8% (inactive) | 36.2% (inactive) | 38.7% (inactive) | 47.6% (inactive) | 60.5% (inactive) | 36.3% (inactive) | 84.9% (inactive) | 35.8% (inactive) | 25.5% (inactive) | 45.3% (inactive) | 22.3% (inactive) | 9.68% (active)
O=C1c2cccc3cccc(c23)C(=O)N1CCCCCCCCCCN1C(=O)c2cccc3cccc(c23)C1=O | 102% (inactive) | 80.8% (inactive) | 104% (inactive) | 100% (inactive) | 103% (inactive) | 102% (inactive) | 99.8% (inactive) | 102% (inactive) | 109% (inactive) | 93.6% (inactive) |  | 100% (inactive) | 99.4% (inactive) | 121% (inactive) | 96.2% (inactive) | 98% (inactive) | 105% (inactive) |  | 107% (inactive)
COc1ccc(-c2conc2-n2nc(-c3ccccc3)nc2-c2ccccc2)cc1 | 107% (inactive) | 98.3% (inactive) | 104% (inactive) | 106% (inactive) | 95.6% (inactive) | 101% (inactive) | 103% (inactive) | 92.6% (inactive) | 108% (inactive) | 103% (inactive) | 101% (inactive) | 101% (inactive) | 73.2% (inactive) | 137% (inactive) | 97.2% (inactive) | 83.8% (inactive) | 120% (inactive) | 106% (inactive) | 99.1% (inactive)
c1ccc2c(N=NSc3ncnc4nc[nH]c34)c3ccccc3nc2c1 | -7.02% (active) | 2.72% (active) | 12.3% (inactive) | 8.63% (active) | -1.78% (active) | -59.4% (active) | -38.7% (active) | -46.6% (active) | -37.6% (active) | -23.6% (active) | 16.7% (inactive) | 4.81% (active) | 4.86% (active) | 36.4% (inactive) | -27.8% (active) | 19.7% (inactive) | -8% (active) | -4.86% (active) | -17.4% (active)
CCSc1cnnc2ccccc12 | 105% (inactive) | 89.3% (inactive) | 106% (inactive) | 102% (inactive) | 104% (inactive) | 107% (inactive) | 102% (inactive) | 103% (inactive) | 107% (inactive) | 115% (inactive) | 98.9% (inactive) | 103% (inactive) | 94.3% (inactive) | 116% (inactive) | 95.1% (inactive) | 95.3% (inactive) | 89.3% (inactive) | 97.2% (inactive) | 89.7% (inactive)
CCCCCCCCCCCCCC | 106% (inactive) | 72.4% (inactive) |  |  | 88.1% (inactive) | 108% (inactive) |  | 94.9% (inactive) | 106% (inactive) |  | 95.2% (inactive) |  | 98.6% (inactive) |  | 111% (inactive) | 98.9% (inactive) |  | 90.4% (inactive) | 111% (inactive)
COc1cccc(N2CCN(c3ncnc4cc[nH]c34)CC2)c1 | 83% (inactive) | 84% (inactive) | 66.2% (inactive) | 66.9% (inactive) | 53% (inactive) | -0.321% (active) | 58.8% (inactive) | 51.6% (inactive) | 80.8% (inactive) | 64.7% (inactive) | 50.1% (inactive) | 85.5% (inactive) | 65% (inactive) | 52.8% (inactive) | 59.6% (inactive) | 71.6% (inactive) | 41.3% (inactive) | 60.9% (inactive) | 29.6% (inactive)
ClCc1c(Cl)c(Cl)c(Cl)c(CCl)c1Cl | 4.87% (active) | 89% (inactive) | 58.7% (inactive) | -25.4% (active) | 8.08% (active) | 61.3% (inactive) | 103% (inactive) | -79% (active) | 88.7% (inactive) | 87.7% (inactive) | 101% (inactive) | 41.5% (inactive) | -21.7% (active) | -73.9% (active) | 8.92% (active) | -76.4% (active) | 89% (inactive) | 3.24% (active) | 13.3% (inactive)
O=C(CCl)Nc1ccc2c(c1)C(=O)c1ccccc1C2=O | -38.8% (active) | 41.7% (inactive) | 36.9% (inactive) | -56.3% (active) | -12.6% (active) | -82.8% (active) | -54.9% (active) | -81% (active) | 35.4% (inactive) | 19.1% (inactive) | 57% (inactive) | -21.3% (active) | 46.6% (inactive) | -27.9% (active) | -67.8% (active) | 0.23% (active) | 44% (inactive) | -46.2% (active) | -29.1% (active)
Cc1c(C(=O)Nc2ccccc2F)sc2c(=O)[nH]cnc12 | 59% (inactive) | 77.9% (inactive) | 96% (inactive) |  | 81.9% (inactive) | 92.3% (inactive) | 78.4% (inactive) | 85% (inactive) | 94.3% (inactive) | 53.9% (inactive) | 91% (inactive) | 96.2% (inactive) | 74.6% (inactive) | 90.8% (inactive) | 102% (inactive) | 74.7% (inactive) | 99.6% (inactive) | 90.4% (inactive) | 82% (inactive)
CCOC(=O)C#Cc1c(C(=O)OCC)nnn1[C@@H]1O[C@H](COC(C)=O)[C@@H](OC(C)=O)[C@H]1OC(C)=O | 44% (inactive) | 95.5% (inactive) | 93% (inactive) | 100% (inactive) | 102% (inactive) | 96.6% (inactive) | 93.1% (inactive) | 85.8% (inactive) | 107% (inactive) |  | 103% (inactive) | 88.5% (inactive) | 65% (inactive) | 62.3% (inactive) | 53.2% (inactive) | 4.56% (active) | 102% (inactive) | 48.3% (inactive) | 79.9% (inactive)
COc1ccc(C(=O)O)cc1.[Ag] | 102% (inactive) | 110% (inactive) | 106% (inactive) | 103% (inactive) | 77.1% (inactive) | 46.5% (inactive) | 108% (inactive) | 88.7% (inactive) | 110% (inactive) | 94.6% (inactive) | 108% (inactive) | 103% (inactive) | 91.2% (inactive) | 106% (inactive) | 103% (inactive) | 87.2% (inactive) | 96.5% (inactive) | 25.4% (inactive) | -52.5% (active)
COc1cc2ncnc(Nc3ccc(S(=O)(=O)Nc4cc(C)on4)cc3)c2cc1OCCCN1CCN(c2ccc([N+](=O)[O-])cc2)CC1 | 105% (inactive) | 91.9% (inactive) | 100% (inactive) | 97.1% (inactive) | 104% (inactive) | 111% (inactive) | 94.4% (inactive) | 96.1% (inactive) | 112% (inactive) | 109% (inactive) | 116% (inactive) | 102% (inactive) | 79.2% (inactive) |  | 109% (inactive) | 92.8% (inactive) | 110% (inactive) | 99.1% (inactive) | 111% (inactive)
COc1ccc2[nH]cc(C3(c4c[nH]c5ccc(OC)cc45)C(=O)Nc4ccc(Cl)cc43)c2c1 | 69.1% (inactive) | 39.7% (inactive) | 82.3% (inactive) | 72.2% (inactive) | 15% (inactive) | 89.2% (inactive) | 73% (inactive) | 45% (inactive) | 95.3% (inactive) | 90.7% (inactive) | 43.5% (inactive) | 91.8% (inactive) | 46.3% (inactive) |  | 76% (inactive) | 62.2% (inactive) | 73.8% (inactive) | 15.8% (inactive) | 5.75% (active)
O=C(N/N=C/c1ccc([N+](=O)[O-])cc1)c1ccccc1Nc1ccnc(C(F)(F)F)c1 | 89.9% (inactive) | 77.2% (inactive) | 82.4% (inactive) | 88.7% (inactive) | 72.9% (inactive) | -99% (active) | 57.6% (inactive) | 78.2% (inactive) | 104% (inactive) |  | 67.5% (inactive) | 83.9% (inactive) | 67.8% (inactive) | 83.4% (inactive) | 82.6% (inactive) | 76.4% (inactive) | -26.1% (active) | 77.9% (inactive) | 86.3% (inactive)

Reference: PubChem BioAssay (NCI)
